Assay outcomes from PubChem BioAssay.
PAFAH1B2 FP inh: PAFAH1B2 enzyme inhibitors, primary screen, biochemical, fluorescence polarization, human; Platelet-activating factor acetylhydrolase IB subunit alpha2 (Homo sapiens), P68402; inhibition, % at 3.39 µM; hit rate 1.2% among 340,000; recombinant PAFAH1B2, FP-rhodamine activity probe;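 active = inhibition above the mean of all tested compounds plus 3 SD, cut at about 24% in these data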;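 note: 0% = enzyme with DMSO and 100% = wells lacking PAFAH1B2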
Target sequence (P68402 whole entry, looked up): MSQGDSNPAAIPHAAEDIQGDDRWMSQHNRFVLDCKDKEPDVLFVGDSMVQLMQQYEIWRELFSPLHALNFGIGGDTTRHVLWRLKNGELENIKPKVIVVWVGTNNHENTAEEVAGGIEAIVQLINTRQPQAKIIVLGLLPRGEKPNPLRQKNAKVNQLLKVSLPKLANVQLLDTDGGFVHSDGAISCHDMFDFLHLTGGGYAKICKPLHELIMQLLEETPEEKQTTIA
PP5 inh: PP5 phosphatase inhibitors, primary screen, biochemical, fluorescence; Serine/threonine-protein phosphatase 5 (Homo sapiens), P53041; purified PP5c, OMFP substrate fluorescence; inhibition, % at 6.7 µM; hit rate 0.18% among 320,000;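 active = inhibition above the campaign's mean inhibition across all tested compounds plus 3 SD, cut at about 9.5% in these data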;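 note: 0% = DMSO only and 100% = 100 µM cantharidin control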
pPAFAH inh: pPAFAH enzyme inhibitors, primary screen, biochemical, fluorescence polarization, human; Platelet-activating factor acetylhydrolase (Homo sapiens), Q13093; recombinant pPAFAH, FP-rhodamine probe fluorescence polarization; inhibition, % at 3.39 µM; hit rate 1.5% among 330,000; AID 463082, 2010;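 active = inhibition above the mean inhibition across the screen plus 3 SD, cut at about 25% in these data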;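 note: inhibitors block binding of the rhodamine activity-based probe so polarization drops; 0% = enzyme with DMSO and 100% = wells lacking pPAFAH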
PAFAH2 inh: PAFAH2 enzyme inhibitors, primary screen, biochemical, fluorescence polarization, human; Platelet-activating factor acetylhydrolase 2, cytoplasmic (Homo sapiens), Q99487; recombinant PAFAH2, FP-rhodamine activity probe; inhibition, % at 3.39 µM; hit rate 0.99% among 340,000;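 active = inhibition above the mean over all tested compounds plus 3 SD, cut at about 30% in these data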;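 note: inhibitors block probe labeling of enzyme so polarization drops; 0% = enzyme with DMSO and 100% = wells lacking PAFAH2 protein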
PAFAH1B3 FP inh: PAFAH1B3 enzyme inhibitors, primary screen, biochemical, fluorescence polarization, human | Platelet-activating factor acetylhydrolase IB subunit alpha1 (Homo sapiens), Q15102 | recombinant PAFAH1B3, FP-rhodamine probe | inhibition, % at 3.39 µM | hit rate 0.28% among 340,000 | AID 492972, 2010;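 active = inhibition above the screen-wide average of all tested compounds plus 3 SD, cut at about 25% in these data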;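 note: 0% = enzyme with DMSO only and 100% = wells lacking PAFAH1B3 protein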
PP1 inh: PP1-alpha phosphatase inhibitors, primary screen, counter-screen for PP5 inhibitor project, biochemical, fluorescence, OMFP substrate, single point. purified PP1alpha. inhibition, % at 6.7 µM. Serine/threonine-protein phosphatase PP1-alpha catalytic subunit (Homo sapiens), P62136. hit rate 0.9% among 320,000;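 active = inhibition above the mean inhibition of all tested compounds plus 3 SD, computed separately for each screening campaign, cut at about 15% in these data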
Target sequence (P62136 whole entry, looked up): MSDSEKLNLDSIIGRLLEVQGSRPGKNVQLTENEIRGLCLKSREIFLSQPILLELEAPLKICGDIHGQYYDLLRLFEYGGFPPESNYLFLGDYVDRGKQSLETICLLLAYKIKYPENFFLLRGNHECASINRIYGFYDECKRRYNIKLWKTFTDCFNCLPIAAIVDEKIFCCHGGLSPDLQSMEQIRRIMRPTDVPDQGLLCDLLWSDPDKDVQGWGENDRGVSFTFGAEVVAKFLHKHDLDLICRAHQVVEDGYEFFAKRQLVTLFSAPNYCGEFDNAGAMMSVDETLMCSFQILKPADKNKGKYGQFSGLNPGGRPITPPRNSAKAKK
PP1 inh confirm: PP1 phosphatase inhibitors, confirmation, biochemical, fluorescence, OMFP substrate, triplicate; inhibition, % at 6.7 µM; shares compounds with PP1 inh; purified PP1alpha; hit rate 52% among 1,900;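 active = mean PP1 inhibition above a set limit taken from the earlier primary screen, cut at about 15% in these data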
PP5 inh counter: PP5 phosphatase inhibition by PP1 hits, confirmation, counter-screen for PP1 inhibitor project, biochemical, fluorescence, triplicate; shares compounds with PP1 inh; purified PP5c, OMFP fluorescence; inhibition, % at 6.7 µM; hit rate 4% among 1,900; AID 2360, 2010;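 active = mean PP5 inhibition over triplicate wells above about 9.5% taken from the earlier PP1 screen, limit read from the data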
The depositor's hits bear a star; . = no result shown. Compounds with a hit are over-represented: about 3.4% of the library has one in this group of screens.

SMILES | PAFAH1B2 FP inh | PP5 inh | pPAFAH inh | PAFAH2 inh | PAFAH1B3 FP inh | PP1 inh | PP1 inh confirm | PP5 inh counter
CCCC(=O)Oc1ccccc1C1SCc2cc(C)c(C)cc2CS1 | -4 | -1 | 3 | -2 | 5 | 22* | -2 | -6
CN(C)c1ccc(N=Nc2ccc(S(N)(=O)=O)cc2)cc1 | 3 | 4 | 10 | -3 | 9 | 20* | 13 | -4
CCOC(=O)n1c(=O)n(Cc2cccc(C)c2)c2ccccc21 | -3 | 1 | 9 | 0 | 4 | 2 | . | .
CCCCC1=CC2=CC(=O)C(C)(O)C(=O)C2=CO1 (stereo not drawn) | . | 1 | 41* | . | . | 19* | 11 | -3
CCCCCOc1ccc(NC(=O)C(=O)NCCCn2ccnc2)cc1 | 0 | 3 | 11 | 1 | 10 | 44* | 4 | -3
O=c1c2c(-c3ccco3)csc2nc(SCc2cn3cccnc3n2)n1-c1ccccc1 | 2 | 2 | 18 | 1 | -1 | 29* | 21* | 0
CCCCC(CC)CN=C(N)NC(N)=NCCCCCCN=C(N)NC(N)=NCC(CC)CCCC (stereo not drawn) | -3 | 7 | 10 | -1 | 0 | 46* | 29* | 4
CCN1/C(=C/C=C/c2sc3ccccc3[n+]2CC)Sc2ccccc21 | -243 | 6 | -157 | -268 | -378 | 18* | -8 | 9
COc1ccc(Nc2nccc(-c3ccc(C#N)cc3)n2)cc1 | 0 | -6 | 2 | 2 | 7 | 20* | 6 | -3
CCc1noc(C)c1C(=O)OCC(=O)N(CCOC)c1c(N)n(Cc2ccccc2)c(=O)[nH]c1=O | 5 | -4 | 7 | 1 | 9 | 22* | -6 | -5
COC(=O)c1ccccc1S(=O)(=O)C(C)(C)C | 0 | -4 | 2 | -1 | 7 | 0 | . | .
COc1ccccc1C(=O)Nc1ccc2oc(-c3ccc(F)cc3)nc2c1 | -2 | -1 | 2 | -2 | 0 | 19* | 12 | -7
Cc1ccc(-n2c(C)cc(/C=C3\SC(=O)NC3=O)c2C)cc1 | 5 | 1 | 14 | 4 | 12 | 2 | . | .
Cc1ccc(NC(=S)NNc2ncc(C(F)(F)F)cc2Cl)cc1 | 0 | 3 | 3 | -9 | 8 | 0 | . | .
O=C(O)c1cc(-c2cc3ccccc3o2)nn1-c1ccccc1 | 5 | 2 | 12 | -2 | 18 | 45* | 45* | -2
N[C@@H](Cc1ccc(O)c(O)c1)C(=O)O | 1 | . | . | -1 | 10 | . | . | .
O=C(CCc1ccccc1)N[C@@H]1c2ccccc2CC[C@@H]1OCc1ccccc1 | 2 | . | 0 | -8 | 5 | . | . | .
O=C(NCc1ccccc1)C1Nc2ccc(OC(F)(F)F)cc2C2C=CCC12 (stereo not drawn) | 9 | 1 | 16 | 12 | 15 | 6 | . | .
COc1ccc(C(=O)NC(=O)COC(=O)c2ccc3ncsc3c2)cc1 | . | 5 | -3 | . | . | 11 | . | .
O=[N+]([O-])c1cc(CN2CCCC2)c2cccnc2c1O | 4 | 3 | 66* | 36* | 19 | 18* | 5 | -1
Fc1ccc(CN2CCCCCCC2)c(F)c1 | 5 | 2 | 3 | 1 | -2 | 1 | . | .
CCCCCN(C(=O)CCC(=O)OCC(=O)c1ccc(C(C)CC)cc1)c1c(N)n(CCCC)c(=O)[nH]c1=O (stereo not drawn) | 3 | 0 | 1 | -5 | -2 | 29* | 0 | 1
Clc1ccc(CN2C3=NCCN3c3ccccc32)cc1Cl | 2 | 0 | 0 | -6 | 0 | 3 | . | .
CCOC(=O)CC1C(=O)NCCN1Cc1ccc(OC)c(OC)c1 (stereo not drawn) | 1 | 2 | 0 | 2 | 5 | -3 | . | .
O=C(c1cc(-c2cccc(Br)c2)nc2ccccc12)N1CCCC1 | 3 | 2 | 15 | 7 | -3 | 2 | . | .
SMILES | PAFAH1B2 FP inh | PP5 inh | pPAFAH inh | PAFAH2 inh | PAFAH1B3 FP inh | PP1 inh | PP1 inh confirm | PP5 inh counter
CN(Cc1ccccc1)S(=O)(=O)c1ccc(C(=O)Nc2nnc(C3CC3)o2)cc1 | 0 | 2 | 14 | -16 | 5 | 36* | 31* | 0
COC(=O)c1cc2sccc2n1CC(=O)N(C)c1ccccc1 | 3 | 4 | 7 | 5 | 2 | 43* | 2 | 0
CCn1c(=N)n(CC(O)c2ccco2)c2ccccc21 (stereo not drawn) | 4 | 1 | 5 | -3 | 5 | 0 | . | .
Cc1cc(/C=C2\SC(=Nc3ccccc3)NC2=O)c(C)n1-c1ccc(S(N)(=O)=O)cc1 | 3 | 4 | 15 | 3 | 14 | 18* | 7 | 0
CCN1CCN(CCC2Oc3cc([N+](=O)[O-])ccc3NC2=O)CC1 (stereo not drawn) | 7 | -1 | -8 | -8 | 1 | 0 | . | .
CCN(CC)S(=O)(=O)c1ccc(N2Cc3ccccc3C2=N)cc1 | 3 | -2 | 4 | -3 | 6 | -2 | . | .
CC(C)(C)c1ccc(C(=O)NNC(=O)c2cccc(Br)c2)cc1 | -1 | 1 | -2 | -8 | -3 | 1 | . | .
COc1ccc(C2/C(=C(\O)c3ccc4c(c3)OCCO4)C(=O)C(=O)N2c2nc(C)c(C(C)=O)s2)cc1 (stereo not drawn) | 2 | 2 | 4 | 20 | 9 | 19* | 11 | -6
CCOC(=O)Cn1c(=NC(=O)c2sc3ccccc3c2Cl)sc2cc(S(N)(=O)=O)ccc21 | -16 | 0 | -3 | -27 | -41 | 30* | 31* | -3
FC(F)(F)c1ccc(C2[C@H]3CN(Cc4cccnc4)[C@H](c4ccccc4)C34CC2(c2cccnc2)C4)cc1 (stereo partly drawn) | 3 | 5 | -1 | -9 | 1 | 19* | 7 | -1
Cc1ccc(C(=O)Nc2nc(-c3ccccn3)cs2)s1 | -2 | 5 | 3 | 8 | 12 | 34* | 32* | -1
N#Cc1c(NC(=O)CCC(=O)O)sc2c1CCCCC2 | 6 | 1 | 10 | 13 | 7 | -4 | . | .
